PubChem BioAssay (NCATS)
Results filed as inconclusive are left out. Entries that show only a call come without a potency. Active and inactive are the calls of the source. The call rests on the fitted dose curve; in most records, active means well fitted curve in the direction sought with a large enough effect; inconclusive means small, poorly fitted or top-dose-only effect, or another doubt; inactive means no such curve, though single readings can be large; an effect the other way counts as inactive or inconclusive.

What was measured:
[1] = qHTS of pediatric cancer cell lines to identify multiple opportunities for drug repurposing: Primary screen for DAOY cells (AID 1347090); further: nearly all actives have a fitted effect of over 55% in size; further: potency means the concentration at half of the fitted maximal effect
Summary of the method: (§1)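 Eight- or eleven-point concentration series, 48 h treatment at 37 degrees C in growth media; readout CellTiter-Glo luminescence. Potency and efficacy were taken from the concentration-response curves.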

[2] = qHTS of pediatric cancer cell lines to identify multiple opportunities for drug repurposing: Primary screen for SJ-GBM2 cells (AID 1347091); further: potency means the concentration at half of the fitted maximal effect
Summary of the method: as §1

[3] = qHTS of pediatric cancer cell lines to identify multiple opportunities for drug repurposing: Primary screen for A673 cells (AID 1347092); further: nearly all actives have a fitted effect of over 45% in size; further: potency means the concentration at half of the fitted maximal effect
Summary of the method: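 A673 cells (500-1,000 cells/well) were treated 48 hours at 37 degrees C with compounds at 11-point (0.78 nM to 46 µM) or 8-point (0.59 nM to 46 µM) dilutions. Viability read by CellTiter-Glo luminescence; concentration-response curves fitted.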

[4] = qHTS of pediatric cancer cell lines to identify multiple opportunities for drug repurposing: Primary screen for SK-N-MC cells (AID 1347093); further: potency means the concentration at half of the fitted maximal effect
Summary of the method: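 Metabolically active cells were quantified by ATP-dependent luminescence (CellTiter-Glo, 15 min at room temperature) following 48 h treatment. Cells had been plated at 500-1,000 per well and settled for 5 h beforehand.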

[5] = qHTS of pediatric cancer cell lines to identify multiple opportunities for drug repurposing: Primary screen for BT-37 cells (AID 1347094); further: potency means the concentration at half of the fitted maximal effect
Summary of the method: (§2)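 Plated cells (500-1,000 per well, growth media) were allowed to settle for 5 hours, treated with compound dilutions for 48 hours, then lysed with CellTiter-Glo for 15 min at room temperature before luminescence reading.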

[6] = qHTS of pediatric cancer cell lines to identify multiple opportunities for drug repurposing: Primary screen for NB-EBc1 cells (AID 1347095); further: potency means the concentration at half of the fitted maximal effect
Summary of the method: as §2

[7] = qHTS of pediatric cancer cell lines to identify multiple opportunities for drug repurposing: Primary screen for U-2 OS cells (AID 1347096); further: nearly all actives have a fitted effect of over 50% in size; further: potency means the concentration at half of the fitted maximal effect
Summary of the method: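 Cells (500-1,000/well) in growth media were settled 5 h at 37 degrees C, then given compounds for 48 h. Viability was read as CellTiter-Glo luminescence. Primary runs used MIPE at 11 points (0.78 nM-46 µM) and NPC at 8 points (0.59 nM-46 µM); follow-ups used 11 points.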

[8] = qHTS of pediatric cancer cell lines to identify multiple opportunities for drug repurposing: Primary screen for TC32 cells (AID 1347089); further: nearly all actives have a fitted effect of over 60% in size
Summary of the method: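 TC32 cells, 500-1,000/well in growth medium, compound-treated 48 h at 37 °C; viability from CellTiter-Glo luminescence. Primary screen: MIPE 11-point (0.78 nM–46 µM final), NPC 8-point (0.59 nM–46 µM final); confirmatory at 11-point dilutions.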

Structure (SMILES)	Potency [1]	Potency [2]	Potency [3]	Potency [4]	Potency [5]	Potency [6]	Potency [7]	Potency [8]
CN1[C@@H]2CC[C@H]1CC(OC(=O)c1c[nH]c3ccccc13)C2 (stereo partly drawn)	inactive	inactive	inactive	inactive	inactive	inactive	inactive	–
O=C1c2ccccc2C(=O)C1c1ccccc1	inactive	inactive	inactive	inactive	inactive	inactive	inactive	–
CCOC(=O)OC(C)OC1=C(C(=O)Nc2ccccn2)N(C)S(=O)(=O)c2ccccc21 (stereo not drawn)	inactive	inactive	inactive	inactive	inactive	inactive	inactive	–
CC(C)(Oc1ccc(Cl)cc1)C(=O)O	inactive	inactive	inactive	inactive	inactive	inactive	inactive	–
CC1(C)O[C@@H]2[C@@H](CO[C@@]3(COS(N)(=O)=O)OC(C)(C)O[C@@H]23)O1	inactive	inactive	inactive	inactive	inactive	inactive	inactive	–
C[C@@H]1C[C@H]2[C@@H]3C[C@H](F)C4=CC(=O)C(Cl)=C[C@]4(C)[C@@]3(F)[C@@H](O)C[C@]2(C)[C@@]1(O)C(=O)CO	inactive	inactive	inactive	inactive	inactive	inactive	–	–
COc1cc(-c2ccc(=O)[nH]n2)ccc1OC(F)F	inactive	inactive	inactive	inactive	inactive	inactive	inactive	–
O=C(CCN1CCC(c2ccccc2)C1)c1ccc2c(c1)OCCO2 (stereo not drawn)	–	inactive	–	–	inactive	23.7 µM (active)	inactive	inactive
CN(C/C=C/c1ccccc1)Cc1cccc2ccccc12	–	–	–	–	–	–	inactive	inactive
CC(C)(CO)[C@@H](O)C(=O)NCCCO	inactive	inactive	inactive	inactive	inactive	inactive	–	–
CC(C)COC(=O)c1ccc(N)cc1	inactive	inactive	inactive	inactive	inactive	inactive	–	–
CCN(CC)C(=O)N1CCN(C)CC1	inactive	inactive	inactive	inactive	inactive	inactive	–	–
COc1cc(C=C2CCC/C(=C\c3ccc(O)c(OC)c3)C2=O)ccc1O	21.1 µM (active)	23.7 µM (active)	0.266 µM (active)	0.335 µM (active)	27.6 µM (active)	–	–	–
C[C@H]1[C@H](NC(=O)/C(=N/OC(C)(C)C(=O)O)c2csc(N)n2)C(=O)N1S(=O)(=O)O (stereo in doubt)	inactive	inactive	inactive	inactive	inactive	inactive	inactive	–
O=C(CCCN1CCC(O)(c2ccc(Br)cc2)CC1)c1ccc(F)cc1	inactive	21.1 µM (active)	inactive	inactive	0.001 µM (active)	inactive	inactive	–
Cc1ccc(C(=O)C(C)CN2CCCCC2)cc1 (stereo not drawn)	inactive	inactive	inactive	inactive	inactive	inactive	inactive	–
CCCCCCCCCCCCCCCC[N+](C)(C)CC	13.3 µM (active)	18.8 µM (active)	1.06 µM (active)	2.66 µM (active)	13.8 µM (active)	–	–	–
O=C1OC2(c3ccc(O)cc3Oc3cc(O)ccc32)c2ccccc21	inactive	inactive	inactive	inactive	inactive	inactive	–	–
C[C@H](O)C(=O)Nc1c(I)c(C(=O)NC(CO)CO)c(I)c(C(=O)NC(CO)CO)c1I	inactive	inactive	inactive	inactive	inactive	inactive	–	–
C#C[C@]1(O)CC[C@H]2[C@@H]3CCc4cc(OC5CCCC5)ccc4[C@H]3CC[C@@]21C	–	–	–	–	–	inactive	–	inactive
CCCCC(=O)O[C@]1(C(=O)CO)CC[C@H]2[C@@H]3CCC4=CC(=O)CC[C@]4(C)[C@H]3[C@@H](O)C[C@@]21C	inactive	inactive	inactive	inactive	inactive	inactive	inactive	–

Structure (SMILES)	Potency [1]	Potency [2]	Potency [3]	Potency [4]	Potency [5]	Potency [6]	Potency [7]	Potency [8]
C[C@]12C=CC(=O)C=C1CC[C@@H]1[C@@H]2[C@@H](O)C[C@@]2(C)[C@H]1CC[C@]2(O)C(=O)CO	inactive	inactive	inactive	inactive	inactive	inactive	inactive	–
C[C@]12C=CC(=O)C=C1[C@@H](F)C[C@@H]1[C@@H]2[C@@H](O)C[C@@]2(C)[C@H]1CC[C@]2(O)C(=O)CO	inactive	inactive	inactive	inactive	inactive	inactive	inactive	–
CCN1CCC[C@H]1CNC(=O)c1c(OC)ccc(Br)c1OC	inactive	inactive	inactive	inactive	inactive	inactive	inactive	–
CCOc1ccc(Cc2nccc3cc(OCC)c(OCC)cc23)cc1OCC	21.1 µM (active)	inactive	–	–	–	–	–	–
CC(=O)N/N=C/c1ccc([N+](=O)[O-])o1	–	inactive	–	–	–	–	inactive	–
C[C@@H]1CN(CCCn2c3ccccc3c3ccccc32)C[C@H](C)N1	inactive	–	–	–	–	inactive	inactive	–
CN(C)/N=N/c1nc[nH]c1C(N)=O	–	inactive	inactive	2.66 µM (active)	–	inactive	inactive	–
Oc1c(I)cc(I)c2cccnc12	–	13.3 µM (active)	–	–	–	–	inactive	–
COC1=CC(=O)C[C@@H](C)[C@]12Oc1c(Cl)c(OC)cc(OC)c1C2=O	–	21.1 µM (active)	–	–	–	11.9 µM (active)	inactive	–
Nc1ccc(C(=O)Nc2ccccc2N)cc1	16.8 µM (active)	13.3 µM (active)	–	3.76 µM (active)	17.4 µM (active)	3.76 µM (active)	–	–
CC(C)(C)CC(C)(C)c1ccc(OCCOCC[N+](C)(C)Cc2ccccc2)cc1	–	21.1 µM (active)	10.6 µM (active)	5.96 µM (active)	13.8 µM (active)	–	–	–
O=C1OCCN1/N=C/c1ccc([N+](=O)[O-])o1	inactive	inactive	–	inactive	inactive	inactive	inactive	–
O=c1c(-c2ccccc2)c1-c1ccccc1	21.1 µM (active)	–	8.41 µM (active)	6.68 µM (active)	–	–	–	–
COCc1c(C(C)C)nc(C(C)C)c(/C=C/[C@@H](O)C[C@@H](O)CC(=O)O)c1-c1ccc(F)cc1	0.266 µM (active)	0.237 µM (active)	0.668 µM (active)	1.19 µM (active)	2.19 µM (active)	1.68 µM (active)	0.841 µM (active)	–
C[n+]1c2cc(N)ccc2cc2ccc(N)cc21 (tested in a mixture with another compound)	21.1 µM (active)	–	5.31 µM (active)	8.41 µM (active)	3.47 µM (active)	11.9 µM (active)	–	–
Oc1ccc(Cl)cc1Sc1cc(Cl)ccc1O	21.1 µM (active)	13.3 µM (active)	–	–	21.9 µM (active)	15 µM (active)	inactive	–
COc1ccc(CN2CCN(C(c3ccc(F)cc3)c3ccc(F)cc3)CC2)c(OC)c1OC	inactive	–	21.1 µM (active)	–	–	–	–	–
CCCSS/C(CCO)=C(\C)N(C=O)Cc1cnc(C)nc1N	–	–	–	15 µM (active)	inactive	16.8 µM (active)	inactive	–
OC[C@@H](O)[C@@H](O[C@@H]1O[C@H](CO)[C@H](O)[C@H](O)[C@H]1O)[C@H](O)[C@@H](O)CO	inactive	inactive	inactive	–	inactive	inactive	inactive	–
CCCCCCCCCCOCC(O)CN (stereo not drawn)	inactive	–	21.1 µM (active)	–	–	–	inactive	–
CCOc1ccc2nc3cc(N)ccc3c(N)c2c1	–	inactive	26.6 µM (active)	–	15.5 µM (active)	inactive	–	–

Structure (SMILES)	Potency [1]	Potency [2]	Potency [3]	Potency [4]	Potency [5]	Potency [6]	Potency [7]	Potency [8]
Cc1c(N(C)CS(=O)(=O)O)c(=O)n(-c2ccccc2)n1C	inactive	inactive	–	inactive	inactive	inactive	inactive	–
Oc1c(I)cc(Cl)c2cccnc12	–	18.8 µM (active)	21.1 µM (active)	–	–	–	–	–
CCN(CC)CCOc1ccc(C(O)(Cc2ccc(Cl)cc2)c2ccc(C)cc2)cc1 (stereo not drawn)	–	–	–	21.1 µM (active)	–	–	–	–
CC(=O)O[C@]1(C(C)=O)CC[C@H]2[C@@H]3C[C@H](C)C4=CC(=O)CC[C@]4(C)[C@H]3CC[C@@]21C	inactive	inactive	–	33.5 µM (active)	inactive	inactive	inactive	–
NC(=NCCCCCCN=C(N)/N=C(\N)Nc1ccc(Cl)cc1)/N=C(\N)Nc1ccc(Cl)cc1	21.1 µM (active)	–	21.1 µM (active)	–	–	–	–	–
CC(=O)N(O)CCCCCNC(=O)CCC(=O)N(O)CCCCCNC(=O)CCC(=O)N(O)CCCCCN	8.41 µM (active)	–	inactive	–	12.3 µM (active)	–	inactive	–
COc1cccc(CCc2ccccc2OCC(CN(C)C)OC(=O)CCC(=O)O)c1 (stereo not drawn)	inactive	–	–	–	inactive	inactive	inactive	–
CC1=C(C(=O)OC(C)C)C(c2cccc([N+](=O)[O-])c2)C(C(=O)OC2CN(C(c3ccccc3)c3ccccc3)C2)=C(N)N1 (stereo not drawn)	–	–	13.3 µM (active)	6.68 µM (active)	–	–	–	–
C/C=C(/C(=C/C)c1ccc(O)cc1)c1ccc(O)cc1	–	–	–	8.41 µM (active)	inactive	18.8 µM (active)	inactive	–
O=S1(=O)c2cccc3cccc(c23)N1CCCN1CCN(c2ccc(F)cc2)CC1	inactive	inactive	inactive	–	inactive	inactive	–	–
CN(C(=O)CN(CCO)CC(=O)N(C)C(C)(C)Cc1ccccc1)C(C)(C)Cc1ccccc1	inactive	–	inactive	–	–	–	–	–
C=C(CC)C(=O)c1ccc(OCC(=O)O)c(Cl)c1Cl	–	inactive	–	18.8 µM (active)	–	21.1 µM (active)	–	–
Cc1ccccc1C(=O)Nc1ccc(C(=O)N2CCCC(N(C)C)c3ccccc32)cc1 (stereo not drawn)	–	9.44 µM (active)	8.41 µM (active)	6.68 µM (active)	–	2.99 µM (active)	inactive	–
COc1ccc(CCN2CCC(Nc3nc4ccccc4n3Cc3ccc(F)cc3)CC2)cc1	–	–	–	–	30.9 µM (active)	–	–	–
CCCCCCCCCCCCCCCC[N+](C)(C)CCN(Cc1ccc(OC)cc1)c1ncccn1	–	–	16.8 µM (active)	13.3 µM (active)	24.6 µM (active)	–	–	–
CN1CCN(CCCN2c3ccccc3Sc3ccc(S(=O)(=O)N(C)C)cc32)CC1	inactive	18.8 µM (active)	–	–	–	inactive	inactive	–
Oc1ccc(Cl)c2cccnc12	–	inactive	–	–	–	–	inactive	–
CN1CCCC(CC2c3ccccc3Sc3ccccc32)C1 (stereo not drawn)	inactive	–	–	23.7 µM (active)	–	inactive	inactive	–
CC(C)NC[C@@H](O)COc1cccc2ccccc12	inactive	inactive	–	–	inactive	inactive	inactive	–
CCCCCCCCCCCCCCNCCO	inactive	inactive	–	inactive	inactive	inactive	inactive	–
